Measles CPE: protection of cells from measles virus | 1.5% of 140,000 active | Measles virus-infected cells, CPE protection, absorbance | protection (pct of control), % at 4 µM; in the data active means protection mostly above about 24%, no sharp cut-off; inactive means mostly below about 26%
F-actin modifier: alters cytoskeleton assembly in HUVEC cells; inhibition, % at 2 µM; HUVEC TNFa F-actin phalloidin imaging, high content; AID 836; 0.18% of 91,000 active;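 active means inhibition above the batch mean plus 3 SD and confirmed as a hit by visual image inspection, cut at about 30% in these data, passing the limit was not always enough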
* = called active by the depositor; / = no result shown. Compounds with a hit are over-represented: about 1.5% of the library has one in this group of screens.

SMILES	Measles CPE	F-actin modifier
O=C(Nc1ccccc1)OCCNC(=O)c1cccc(Cl)c1	29*	9
N#Cc1cc(-c2ccccc2)cn(Cc2c(Cl)cccc2Cl)c1=O	53*	/
COc1ccccc1N(C(=O)c1cncc(Br)c1)c1nc(-c2ccc(C)cc2)cs1	11	/
Nc1nnc(-c2ccccc2)s1	2	5
Fc1ccc2c(c1)C(c1ccncc1)=NNC(c1cccnc1)=N2	30	27
CC(=O)Nc1cccc(-c2nnc(SCc3ccccc3C#N)n2C)c1	3	8
CN(C)c1ccnc(Oc2ccc(Cl)cc2)c1C#N	6	/
N#Cc1c(-c2ccco2)c2c([nH]c1=S)CCCC2	8	/
Cc1ccc(NC(=O)CCSCCC(=O)Nc2ccc(C)c(C)c2)cc1C	22	7
Cc1cc(CNC(=O)C(C)Cc2ccccc2)nn1C (stereo unspecified)	2	/
Cc1cccc(C(=O)Nc2ccccc2C(=O)OCc2c(C)noc2C)c1	90*	-9
Cc1cc(C)c2[nH]c(=O)c(CN(Cc3cccs3)C(=S)NCc3ccco3)cc2c1	6	/
O=C1c2ccccc2C(=O)N1CC1c2ccccc2CCN1C(=O)C1CCCCC1 (stereo unspecified)	9	-1
CCOC(=O)c1[nH]c(=O)[nH]c1CSc1nc(C)cc(C)n1	13	0
CCC(C)(C)n1nnnc1C(c1ccc(OC)c(OC)c1)N1CCN(c2ccc(F)cc2)CC1 (stereo unspecified)	8	3
CCOC(=O)C1=NN(C(C)=O)C2(CC(=O)N(c3ccc(C)c(C)c3)C2=O)C1 (stereo unspecified)	20	/
CCn1c(SCC(=O)Nc2nc(-c3ccc(C)cc3)cs2)nnc1-c1ccccc1O	32*	-18
CCC1CCCCN1C(=O)c1cc(-c2ccc(Cl)c(Cl)c2)on1 (stereo unspecified)	6	/
CCCSC(=O)N(CC)CC(=O)Nc1c(CC)cccc1CC	9	16
O=C(CCl)Nc1ccccc1Sc1ccccc1	46*	-4
CSc1ccc(-c2c(C#N)c(N)nc3c2CCCC3)cc1	40*	18
O=S(=O)(c1ccc(Oc2ccc(Cl)cc2)c(S(=O)(=O)N2CCCCC2)c1)N1CCCCC1	6	-2
COc1cc(/C=C/C(=O)NC(C)(C)C)ccc1OCc1ccccc1	27*	/
CCCCNC(=S)N/N=C/c1ccc(OCC(=O)Nc2c(C)cc(C)cc2C)c(OC)c1	9	/
CC(=O)Nc1ccc(N2CCc3c(C)c(C#N)c4nc5ccccc5n4c32)cc1	8	/
SMILES	Measles CPE	F-actin modifier
CC(C)NC(=O)c1ccc(-n2nc(C(F)(F)F)c3c2CCCC3)cc1	3	/
COc1ccccc1NC(=O)CSc1nnc(Cn2c(=O)sc3ccccc32)n1C	13	/
O=[N+]([O-])c1cccc(-c2nnn(C34CC5CC(CC(C5)C3)C4)n2)c1	5	4
C=CCn1c(=O)c2ccccc2n2c(SCC(=O)c3ccccc3)nnc12	1	-24
COc1cccc(CNC(=O)c2cc3oc4ccccc4c3n2C)c1OC	72*	/
COc1ccc(Cn2c(C3CC3)nc3ccc(NC(=O)c4ccco4)cc3c2=O)cc1	36*	5
COc1ccc(NC(=O)CSc2nnc(C3CCCCC3)n2-c2ccccc2)cc1	7	-13
CC1CCN(c2nc(-c3ccccc3O)nc3ccccc23)CC1	38*	-22
COc1cc2[nH]c(=O)n(CCC(=O)NCc3cccnc3)c(=O)c2cc1OC	67*	/
CCCCC(=O)Nc1ccc(C(=O)Nc2ccc(S(=O)(=O)Nc3nccc(C)n3)cc2)cc1	10	/
CC1(C)CC(CCNC(=O)c2ccc(-n3cnnn3)cc2)CC(C)(C)N1	30*	-18
CC(C)(C)c1ccc(C(=O)CS(=O)(=O)c2ccccc2)cc1	48*	-7
Oc1ccccc1-c1nc(N2CCCC2)c2ccccc2n1	9	/
O=C(NCc1ccco1)c1cc(-c2cccs2)nc2ccccc12	59*	/
CCCCC(=O)Nc1cccc(C(=O)N/N=C/c2ccc(OC)cc2OC)c1	4	/
Cc1ccc(S(=O)(=O)/N=C2/NC(=O)/C(=C/c3cccnc3)S2)cc1	5	39
COc1cccc(-c2nnc(SCC(=O)N3CCCc4ccccc43)o2)c1	1	5
O=C(NCc1ccco1)c1ccc(COc2cc(Cl)ccc2Cl)cc1	14	/
O=C(Nc1ccc([N+](=O)[O-])cn1)c1ccc(Br)o1	9	/
O=C(Nc1ccc2c(c1)OCO2)c1cccc2c1C(=O)N(Cc1cccnc1)C2	8	/
O=C(CSc1nc(O)cc(=O)[nH]1)N1CCCc2ccccc21	48*	22
CCC(Oc1ccccc1)C(=O)Nc1ccsc1C(=O)OC (stereo unspecified)	6	/
CC1CCCCN1Cc1c(O)ccc2c(=O)c(-c3nc4ccccc4s3)c(N)oc12 (stereo unspecified)	2	/
CCN(CC)S(=O)(=O)c1ccc(OC)c(NC(=S)Nc2cccc(C)c2)c1	4	/
Cc1cc(NC(=O)CCN2C(=O)c3ccccc3C2=O)no1	2	-14
SMILES	Measles CPE	F-actin modifier
Cc1ccc2nc(Cl)c(CN(Cc3cccs3)C(=O)C3CC3)cc2c1	37*	-1
CCN(CC)CCNC(=O)C(=O)NCC1OCCN1S(=O)(=O)c1ccc([N+](=O)[O-])cc1 (stereo unspecified)	4	/
Cc1cc(/C=C2\SC(=Nc3ccc(F)cc3)NC2=O)c(C)n1-c1ccc(S(N)(=O)=O)cc1	7	31*
CN(C)c1ccc(NC(=O)c2cc3c(=O)n4ccccc4nc3n2C)cc1	/	-16
C=CCc1ccccc1OCC(O)CNC (stereo unspecified)	8	67*
COc1ccccc1/C=C/C(=O)N1CCOCC1	2	9
CN=C1CC(SC)=C1c1ccc(C)cc1	6	-2
COc1ccc(N(CC(=O)NN=C2CCCCCCC2)S(=O)(=O)c2ccccc2)cc1Cl	15	-5
CSc1cccc(NC(=O)C(C)Sc2ccc(C)cc2)c1 (stereo unspecified)	3	-1
Cc1nnc(SCC(=O)NCc2ccccc2)[nH]c1=O	55*	15
CC(C)CNC(=O)C(=O)N/N=C/c1cccs1	18	-18
CCCc1cc(=O)[nH]c(SCC(=O)c2cc(C)n(C(C)COC)c2C)n1 (stereo unspecified)	45*	/
CS(=O)(=O)N1CCc2cc(-c3csc(NC(=O)Cc4cccs4)n3)ccc21	101*	48
O=[N+]([O-])c1cc(-c2nnc(Nc3ccccc3)c3ccccc23)ccc1N1CCOCC1	6	/
CCn1c(C)[n+](CCCS(=O)(=O)[O-])c2cc(Cl)c(Cl)cc21	8	10
Clc1ccc(SCc2cn3ccsc3n2)cc1	57*	-7
Cc1ccc2cc(C#N)c(SCC(=O)N3CCCc4ccccc43)nc2c1C	1	-2
CCOc1ccc(-n2c(COc3ccc(C)cc3)nnc2SCC(N)=O)cc1	8	3
CC(CC1CC(C)(C)OC1=O)C(=O)Nc1ccc([N+](=O)[O-])cc1 (stereo unspecified)	26	/
CCCCNC(=O)CNC(=S)N(CCCN1CCOCC1)Cc1cccs1	6	/
Cn1c(NCc2cccc(Br)c2)nc2ccccc21	3	-9
Cc1c(NC(=S)Nc2ccccc2C(F)(F)F)cccc1[N+](=O)[O-]	41*	/
Cc1c(NC(=O)CSc2nnc3c4ccccc4n(CCc4ccccc4)c3n2)c(=O)n(-c2ccccc2)n1C	37*	-3
CC(C)(C)c1ccc(C(=O)N/C(=C/c2cccs2)C(=O)NCc2ccco2)cc1	15	/
CCOC(=O)c1ccc(C(=O)OCC)c(NC(=S)Nc2ccc([N+](=O)[O-])cc2OC)c1	24	/
SMILES	Measles CPE	F-actin modifier
COc1ccc(OCCSc2nnc3sc4ccccc4n23)cc1	47*	5
CCOC(=O)c1c(NC(=O)c2ccc(N3C(=O)C4C5C=CC(C5)C4C3=O)cc2)sc2c1CCCC2 (stereo unspecified)	6	-12
CC12CCC(C(=O)N3CCN(C(c4ccccc4)c4ccccc4)CC3)(OC1=O)C2(C)C (stereo unspecified)	34*	1
CCOC(=O)N1CCC(NC(=O)C2CCCCN2S(=O)(=O)c2ccc(F)cc2)CC1 (stereo unspecified)	34*	19
O=C(NCCC1=CCCCC1)C1CCN(S(=O)(=O)c2cccs2)CC1	19	16
COc1ccc(NC(=O)COc2ccc(C(=O)NC3CCCc4ccccc43)cc2OC)cc1 (stereo unspecified)	13	/

Screening data: PubChem BioAssay, several laboratories
